Measurements taken from PubChem BioAssay (NCATS).
Where “and” joins values, the source holds several entries; their conditions need not be identical. Identical values can stand only once. Inconclusive results are not listed. Calls of active or inactive are those of the source. Unless noted, calls follow the shape of the full dose curve.

Columns and labels:
[1] = Cellular Toxicity (caspase-3) NIH 3T3 (AID 666; active = well fitted curve in the direction sought with a large enough effect; an effect the other way counts as inactive or inconclusive;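 also: 0% = DMSO basal and 100% = 100 µM tamoxifen stimulation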); settings: NIH 3T3 caspase-3 activation, apoptosis/toxicity, 0% DMSO, 100% is 100 µM tamoxifen; series mostly up to 92.2 µM
Procedure, shortened: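 NIH 3T3, 1000 cells/well, 5 hr settle then 16 hr compound at 37°C; Caspase-Glo 3/7, 20 min RT, luminescence. DMSO = basal, 100 uM tamoxifen = 100%. Hill-equation AC50, qHTS.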

[2] = Cellular Toxicity (caspase-3) Renal Proximal Tubule (AID 667; active = well fitted curve in the direction sought with a large enough effect; an effect the other way counts as inactive or inconclusive;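 also: cells exposed to compound for 16 hours at 37 °C before detection; 0% = DMSO basal and 100% = 10 µM staurosporine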); settings: renal proximal tubule cells; at 91.7 µM (top of the series), primary cells freshly taken from rat, solvent-only wells 0%, staurosporine 100% unless noted
Procedure, shortened: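 Caspase-Glo 3/7 read-out, rat primary kidney proximal tubule cells. Compound exposure 16 h, 37 °C; detection after 1 h at RT. Activity scaled to DMSO and 10 uM staurosporine.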

[3] = Cell Viability - LYMP2-021 (AID 974; active = well fitted curve in the direction sought with a large enough effect; an effect the other way counts as inactive or inconclusive;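 also: compound exposure lasts 24 hours at 37 °C; % is scaled to controls: 0 for no effect and ±100 for the full control effect; nearly all actives have a fitted effect of over 55% in size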); settings: LYMP2-021 lymphoblastoid cells viability; series mostly up to 92.2 µM
Procedure, shortened: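 ATP luminescence (CellTiter-Glo, 30 min RT) after 24 h compound exposure at 37 C; 2500 human lymphoblastoid cells/well, 5 h settle beforehand. Cytotoxicity = concentration-dependent ATP drop, AC50 by Hill fit.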

[4] = biological target: Estrogen receptor (Homo sapiens) (UniProt P03372); test: qHTS assay for small molecule antagonists of estrogen receptor alpha signaling (AID 588513; active = well fitted curve in the direction sought with a large enough effect in the signal ratio, with a control signal flat, not every such curve was filed as active; the % refers to the signal ratio; also: % is scaled to controls: 0 for no effect and ±100 for the full control effect); settings: ER-alpha-UAS-bla HEK293, beta-lactamase ratio, antagonist mode; series mostly up to 76.9 µM
Procedure, shortened: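 Antagonist-mode qHTS in ER-alpha-UAS-bla HEK 293 cells: compound titration, 0.5nM estradiol for 18 h, CCF4 fluorescence, Hill-derived IC50.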

[5] = biological target: Estrogen receptor (Homo sapiens) (UniProt P03372); test: qHTS assay for small molecule agonists of estrogen receptor alpha signaling (AID 588514); settings: ER-alpha-UAS-bla HEK293, beta-lactamase ratio, 18 h; series mostly up to 76.8 µM;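 also: 0% = vehicle only and 100% = reference agonist; nearly all actives have a fitted effect of over 70% in size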
Procedure, shortened: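 Read-out: CCF4 fluorescence from a beta-lactamase reporter in ER-alpha-UAS-bla HEK 293 cells after 18 hrs of compound exposure at 37 C. Normalized to 20 nM 17-beta-estradiol (100%) and DMSO (0%).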

[6] = biological target: Bile acid receptor (Homo sapiens) (UniProt Q96RI1); test: qHTS assay for small molecule antagonists of farnesoid X receptor signaling (AID 588526); settings: HEK293T FXR-UAS-bla, beta-lactamase ratio, antagonist mode; series mostly up to 76.7 µM; also: % is scaled to controls: 0 for no effect and ±100 for the full control effect
Procedure, shortened: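 Beta-lactamase reporter antagonist mode: HEK293T FXR-UAS-bla cells, titrated compound, CDCA stimulation, 16 h 37 C, CCF4 dye 2 h RT. Data normalized to CDCA 50 uM and DMSO; Hill-fit IC50.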

[7] = biological target: Glucocorticoid receptor (Homo sapiens) (UniProt P04150); test: qHTS assay for small molecule antagonists of glucocorticoid receptor signaling (AID 588533; active = well fitted inhibition curve with a large enough effect in the signal ratio, with a control signal flat, not every such curve was filed as active; the % refers to the signal ratio;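 also: cells stimulated with 2 nM dexamethasone as agonist; % is scaled to controls: 0 for no effect and ±100 for the full control effect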); settings: HeLa MMTV-bla, GRE beta-lactamase ratio, antagonist mode, 18 h; series mostly up to 76.8 µM
Procedure, shortened: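 Antagonist-mode qHTS: compound titrations added to GRE-bla HeLa cells, then dexamethasone 2 nM final; 18 h, 37 C. CCF4 FRET fluorescence normalized to dexamethasone and DMSO; IC50 from Hill fit.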

[8] = biological target: Peroxisome proliferator-activated receptor gamma (Homo sapiens) (UniProt P37231); test: qHTS assay for small molecule antagonists of peroxisome proliferator-activated receptor gamma signaling (AID 588537; active = well fitted inhibition curve with a large enough effect in the signal ratio, with a control signal flat, not every such curve was filed as active; the % refers to the signal ratio;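 also: reporter cells co-stimulated with 50 nM rosiglitazone agonist during compound treatment; % of control where 0% means no effect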); settings: HEK293 PPARg-UAS-bla, beta-lactamase ratio, antagonist mode; series mostly up to 76.8 µM
Procedure, shortened: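 Cell-based beta-lactamase assay; GW9662 served as the antagonist control. Stimulation used rosiglitazone, final 50 nM, 16 h, 37 C.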

[9] = biological target: Vitamin D3 receptor (Homo sapiens) (UniProt P11473); test: qHTS assay for small molecule antagonists of vitamin D receptor signaling (AID 588541); settings: HEK293T VDR-UAS-bla, beta-lactamase ratio, antagonist mode; series mostly up to 76.7 µM;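 also: receptor activated by calcitriol during compound treatment; % is scaled to controls: 0 for no effect and ±100 for the full control effect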
Procedure, shortened: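 Antagonist-mode beta-lactamase reporter assay: HEK293T VDR-UAS-bla cells were exposed to titrated compound alongside 1-alpha,25-dihydroxyvitamin D3 at 3 nM final for 16 h. Values were normalized to the 50 nM agonist control and DMSO basal, with IC50 and efficacy from Hill equation fits.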

[10] = biological target: Vitamin D3 receptor (Homo sapiens) (UniProt P11473); test: qHTS assay for small molecule agonists of vitamin D receptor signaling (AID 588543); settings: HEK293T VDR-UAS-bla, beta-lactamase ratio, 16 h; series mostly up to 76.8 µM;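 also: 0% = DMSO basal and 100% = reference agonist control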
Procedure, shortened: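 Measured: β-lactamase reporter activity (CCF4, 405 nm excitation, 460/530 nm emission) in HEK293T VDR-UAS-bla cells after 16 h compound exposure at 37 °C. Normalization against 50 nM 1α,25-dihydroxyvitamin D3 and DMSO; Hill-fit EC50.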

[11] = qHTS assay for small molecule agonists of the antioxidant response element (ARE) signaling pathway (AID 651741; active = well fitted activation curve with a large enough effect in the signal ratio; the % refers to the signal ratio; also: % of control where 0% means no effect); settings: HepG2 ARE-bla reporter, beta-lactamase FRET ratio, 16 h; series mostly up to 96 µM
Procedure, shortened: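 Agonist activity is measured as ARE-driven beta-lactamase expression in a stable HepG2 reporter line, using 16 h compound treatment at 37 C and a FRET substrate fluorescence readout after 2 h.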

[12] = qHTS assay for small molecule activators of the nuclear factor-kappa B (NF-kB) signaling pathway (AID 651749; active = well fitted activation curve with a large enough effect in the signal ratio; the % refers to the signal ratio; also: % of control where 0% means no effect); settings: NF-kB-bla ME-180 cells, beta-lactamase FRET ratio, 16 h; activation: hits give high values
Procedure, shortened: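 FRET-based beta-lactamase detection in ME-180 cells reports NF-kB response-element-driven transcription following overnight (16 hr) compound treatment.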

[13] = Cellular Toxicity (caspase-3) HepG2 (AID 654; active = well fitted curve in the direction sought with a large enough effect; an effect the other way counts as inactive or inconclusive;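 also: cells exposed to compound for 16 hours before reading; 0% = DMSO alone and 100% = caspase signal from 100 µM tamoxifen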); settings: HepG2 caspase-3 activation, luminescence, 0% = DMSO only, 100% = tamoxifen; series mostly up to 92.2 µM
Procedure, shortened: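 Luminescent Caspase-Glo 3/7 readout after 16 hr compound exposure of human hepatocellular carcinoma HepG2 cells at 37 °C; qHTS concentration-response, normalized DMSO = 0%, 100 uM tamoxifen = 100%; AC50 by standard Hill equation.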

Sequence of Vitamin D3 receptor (Homo sapiens) (P11473 whole entry, looked up): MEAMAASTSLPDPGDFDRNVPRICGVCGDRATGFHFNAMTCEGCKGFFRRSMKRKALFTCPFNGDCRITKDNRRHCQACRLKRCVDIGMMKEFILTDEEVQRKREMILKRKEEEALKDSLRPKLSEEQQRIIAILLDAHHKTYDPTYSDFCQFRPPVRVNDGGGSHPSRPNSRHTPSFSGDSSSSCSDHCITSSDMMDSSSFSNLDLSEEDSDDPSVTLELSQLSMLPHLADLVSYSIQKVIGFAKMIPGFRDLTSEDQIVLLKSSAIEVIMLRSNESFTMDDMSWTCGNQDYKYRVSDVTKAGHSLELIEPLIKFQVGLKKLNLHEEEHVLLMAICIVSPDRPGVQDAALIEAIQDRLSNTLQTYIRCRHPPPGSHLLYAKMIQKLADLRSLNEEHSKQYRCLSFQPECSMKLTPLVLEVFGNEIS
Sequence of Peroxisome proliferator-activated receptor gamma (Homo sapiens) (P37231 whole entry, looked up): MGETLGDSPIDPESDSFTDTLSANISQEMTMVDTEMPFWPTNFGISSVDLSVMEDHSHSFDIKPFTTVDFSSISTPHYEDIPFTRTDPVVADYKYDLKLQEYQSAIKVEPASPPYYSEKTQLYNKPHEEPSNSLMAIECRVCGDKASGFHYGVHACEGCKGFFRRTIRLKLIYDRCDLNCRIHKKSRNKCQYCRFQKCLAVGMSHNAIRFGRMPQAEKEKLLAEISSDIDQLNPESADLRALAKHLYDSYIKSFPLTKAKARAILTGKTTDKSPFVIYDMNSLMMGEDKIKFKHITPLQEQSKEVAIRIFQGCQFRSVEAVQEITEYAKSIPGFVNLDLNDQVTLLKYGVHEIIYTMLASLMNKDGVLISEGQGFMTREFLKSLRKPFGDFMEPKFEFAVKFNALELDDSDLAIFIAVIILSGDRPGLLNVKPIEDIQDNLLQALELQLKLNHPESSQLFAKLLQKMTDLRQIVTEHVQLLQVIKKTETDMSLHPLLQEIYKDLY
Sequence of Bile acid receptor (Homo sapiens) (Q96RI1 whole entry, looked up): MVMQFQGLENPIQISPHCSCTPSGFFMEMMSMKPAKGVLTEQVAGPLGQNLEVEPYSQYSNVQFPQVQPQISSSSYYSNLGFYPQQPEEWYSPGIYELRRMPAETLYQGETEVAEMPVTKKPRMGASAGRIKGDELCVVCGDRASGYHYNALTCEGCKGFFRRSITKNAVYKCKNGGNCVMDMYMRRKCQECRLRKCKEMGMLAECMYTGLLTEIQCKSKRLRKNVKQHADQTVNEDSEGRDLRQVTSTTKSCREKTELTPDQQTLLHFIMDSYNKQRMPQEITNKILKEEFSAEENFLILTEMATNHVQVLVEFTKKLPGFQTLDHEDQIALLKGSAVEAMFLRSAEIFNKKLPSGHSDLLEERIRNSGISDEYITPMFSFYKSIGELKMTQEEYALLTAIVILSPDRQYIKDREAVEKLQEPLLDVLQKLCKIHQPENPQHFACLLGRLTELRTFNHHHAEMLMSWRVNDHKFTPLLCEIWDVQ
Sequence of Glucocorticoid receptor (Homo sapiens) (P04150 whole entry, looked up): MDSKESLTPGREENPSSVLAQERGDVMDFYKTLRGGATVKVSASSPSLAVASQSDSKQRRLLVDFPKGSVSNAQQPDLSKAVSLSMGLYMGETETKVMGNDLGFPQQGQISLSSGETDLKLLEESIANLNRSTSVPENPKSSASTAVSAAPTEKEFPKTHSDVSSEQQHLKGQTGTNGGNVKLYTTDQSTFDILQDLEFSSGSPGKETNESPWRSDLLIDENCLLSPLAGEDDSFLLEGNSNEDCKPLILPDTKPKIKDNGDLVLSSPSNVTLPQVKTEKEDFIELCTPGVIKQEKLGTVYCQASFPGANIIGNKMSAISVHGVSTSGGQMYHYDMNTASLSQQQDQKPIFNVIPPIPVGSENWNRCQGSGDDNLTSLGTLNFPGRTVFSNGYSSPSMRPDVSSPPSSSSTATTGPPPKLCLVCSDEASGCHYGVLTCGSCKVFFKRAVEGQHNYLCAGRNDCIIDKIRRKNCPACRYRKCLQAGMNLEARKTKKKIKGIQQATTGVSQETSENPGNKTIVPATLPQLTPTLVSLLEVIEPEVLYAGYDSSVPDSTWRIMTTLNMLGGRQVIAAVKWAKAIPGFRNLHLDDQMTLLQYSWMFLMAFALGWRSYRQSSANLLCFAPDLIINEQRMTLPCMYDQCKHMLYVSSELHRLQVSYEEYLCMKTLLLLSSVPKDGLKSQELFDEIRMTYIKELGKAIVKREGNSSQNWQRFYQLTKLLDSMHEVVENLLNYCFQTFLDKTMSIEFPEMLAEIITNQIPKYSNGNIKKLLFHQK
Sequence of Estrogen receptor (Homo sapiens) (P03372 whole entry, looked up): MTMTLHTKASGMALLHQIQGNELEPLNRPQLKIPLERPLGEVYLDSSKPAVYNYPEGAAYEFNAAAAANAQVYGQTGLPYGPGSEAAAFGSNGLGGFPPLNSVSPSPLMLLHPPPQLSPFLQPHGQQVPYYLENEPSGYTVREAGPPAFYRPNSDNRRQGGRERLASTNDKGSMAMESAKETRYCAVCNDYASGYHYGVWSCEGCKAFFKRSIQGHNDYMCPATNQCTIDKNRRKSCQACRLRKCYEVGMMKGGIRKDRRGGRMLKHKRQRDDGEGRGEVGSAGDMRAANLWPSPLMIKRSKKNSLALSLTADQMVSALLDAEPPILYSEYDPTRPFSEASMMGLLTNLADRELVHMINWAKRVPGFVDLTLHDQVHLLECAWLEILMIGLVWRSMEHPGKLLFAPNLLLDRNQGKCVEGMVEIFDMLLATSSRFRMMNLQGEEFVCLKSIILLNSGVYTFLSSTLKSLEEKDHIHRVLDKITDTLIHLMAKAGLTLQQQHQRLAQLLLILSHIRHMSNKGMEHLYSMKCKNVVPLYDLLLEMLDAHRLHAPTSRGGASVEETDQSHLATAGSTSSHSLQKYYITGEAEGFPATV

Cc1cccc([N+](=O)[O-])c1
inactive: outcome [1] | caspase-3 activation [2] 5.52% | Potency [3] | Potency [4] | Potency [5] | outcome [6] | Potency [7] | Potency [8] | outcome [9] | outcome [10] | Potency [11] | activation [12] -0.494% and -2.2%

Nc1ccccc1Cl
inactive: outcome [13] | outcome [1] | Potency [4] | Potency [5] | outcome [6] | Potency [7] | outcome [9] | outcome [10] | Potency [11] | activation [12] 0.524%

c1nc[nH]n1
inactive: outcome [1] | caspase-3 activation [2] 6.18% | Potency [3] | Potency [4] | Potency [5] | outcome [6] | Potency [7] | outcome [9] | outcome [10] | activation [12] 0.14%

CCSC(=O)Cl
inactive: outcome [13] | outcome [1] | Potency [4] | Potency [5] | outcome [6] | Potency [7] | Potency [8] | outcome [9] | outcome [10] | Potency [11] | activation [12] -1.04%

C=CC1CC=CCC1 (stereo unspecified)
inactive: outcome [13] | outcome [1] | caspase-3 activation [2] 5.69% | Potency [3] | Potency [4] | Potency [5] | outcome [6] | Potency [7] | Potency [8] | outcome [9] | outcome [10] | Potency [11] | activation [12] 0.91% and -0.814%

CC(C)(C)OOC(C)(C)C
inactive: outcome [13] | outcome [1] | Potency [3] | Potency [4] | Potency [5] | outcome [6] | Potency [7] | Potency [11] | activation [12] 1.21%

Cc1ccc2ccccc2c1
inactive: caspase-3 activation [2] 18.4% | Potency [3] | Potency [4] | Potency [5] | outcome [6] | Potency [8] | outcome [9] | outcome [10] | Potency [11] | activation [12] -0.574%

CC(C)(C)OO
inactive: outcome [13] | outcome [1] | caspase-3 activation [2] 12.8% and -1.63% | Potency [3] | Potency [8] | outcome [9] | outcome [10] | Potency [11] | activation [12] -0.974% and 0.475%

O=C=NC1CCCCC1
inactive: outcome [1] | caspase-3 activation [2] 5.04% and -5.65% | Potency [4] | Potency [5] | outcome [6] | Potency [7] | Potency [8] | outcome [9] | outcome [10] | Potency [11]

Cc1ccccc1N
inactive: outcome [13] | outcome [1] | Potency [3] | Potency [11] | activation [12] 0.244% and -0.381%

COc1ccc(C=O)cc1OC
inactive: outcome [13] | outcome [1] | caspase-3 activation [2] -4.32% | Potency [4] | Potency [5] | Potency [8] | Potency [11]

C=C(C)C(=O)OCC1CO1 (stereo unspecified)
inactive: outcome [13] | outcome [1] | caspase-3 activation [2] -4.2% | Potency [3] | Potency [4] | Potency [5] | outcome [6] | Potency [7] | Potency [8] | outcome [9] | outcome [10] | activation [12] 0.768%

c1ccc2c(c1)CCCC2
inactive: outcome [13] | caspase-3 activation [2] -4.18% | Potency [3] | Potency [4] | Potency [5] | outcome [6] | Potency [7] | outcome [9] | outcome [10] | Potency [11] | activation [12] -0.796%

C=CC(=O)OCC
inactive: outcome [13] | caspase-3 activation [2] -0.996% | Potency [3] | Potency [4] | Potency [5] | outcome [6] | Potency [7] | Potency [8] | Potency [11]

O=NN(c1ccccc1)c1ccccc1
inactive: outcome [13] | Potency [3] | Potency [4] | Potency [5] | outcome [6] | Potency [7] | Potency [8]

OCC1CO1 (stereo unspecified)
inactive: outcome [13] | outcome [1] | Potency [3] | Potency [4] | Potency [5] | outcome [6] | Potency [7] | Potency [8] | outcome [9] | outcome [10] | Potency [11]
